Source: PubChem (National Center for Advancing Translational Sciences (NCATS))
DT40 TDP1 no CPT = qHTS for Inhibitors of human tyrosyl-DNA phosphodiesterase 1 (TDP1): qHTS in cells in absence of CPT. Potency, µM (titrated, usually from 46.2 µM), most hits filed as inhibitors. DT40 Tdp1-/- hTDP1 cells, no CPT, ATP luminescence, 48 h. AID 686978, 2013. 420,000 compounds, 15% hits; also: nearly all actives have a fitted effect of over 55% in size
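DT40 Tdp1-/-;hTDP1 cells, no CPT (DMSO vehicle only), 400 cells/well; compounds pin-transferred; ≥48 hr, 37 °C; CellTiter-Glo 30 min RT dark, luminescence read.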
IL1B secr inh = blocks inflammasome-driven IL-1 beta release; activity change, % at 57.5 µM; THP-1 LPS/ATP IL-1B secretion, AlphaLISA, 16 h; hits give low values; AID 743279; 360,000 compounds, 4.7% hits; in the data active = activity change below about -50%; inconclusive = mostly about -30% to -49%
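THP-1 cells pretreated 1 hr with compounds (up to 57.5 uM final), then stimulated with LPS (250 ng/mL final) plus ATP (1.25 mM final); secreted IL-1B measured by AlphaLISA after 16 hr, decreased signal indicating inhibition.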
TDP1 cell CPT = DT40-hTDP1 cell growth loss with CPT. 420,000 compounds, 12% hits. chicken DT40 Tdp1-/-;hTDP1 cells + 20 nM CPT, ATP luminescence, 48 h. Potency, µM (doses to about 46.2 µM), hits mostly inhibitors; also: nearly all actives have a fitted effect of over 55% in size
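Cell growth measured by CellTiter-Glo luminescence after a minimum 48 h, 37 C compound exposure with 20 nM CPT in Tdp1-knockout DT40 cells stably expressing hTDP1, seeded 400/well; qHTS titration format.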
HT1080NT lethal = kills 2HG-producing HT-1080-NT fibrosarcoma cells | HT-1080-NT fibrosarcoma viability, CellTiter-Glo ATP luminescence, 48 h | Potency, µM (top dose mostly 46.1 µM), actives largely listed as cytotoxic | 360,000 compounds, 1.6% hits | AID 686970;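 also: NT is the 2HG producing partner of a matched IDH1 knockdown line; nearly all actives have a fitted effect of over 55% in size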
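HT-1080-NT fibrosarcoma cells (2HG-overproducing), 750 cells/well in RPMI with 5% FBS, dosed after 2 h and incubated 48 h at 37C. CellTiter-Glo luminescence normalized to DMSO and no-cell wells; concentration-response curves fitted and classed.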
HT1080 IDH1KD tx = toxicity to HT-1080 IDH1 knockdown cells (counter line); HT-1080 IDH1 knockdown viability, ATP luminescence, 48 h; Potency, µM (highest dose often 46.1 µM), most hits filed as cytotoxic; 360,000 compounds, 2% hits
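Luminescent ATP read-out (CellTiter-Glo, 10 min at room temperature) after 48 h compound exposure at 37 °C gave viability of IDH1-knockdown HT-1080 cells. Activity was normalised to DMSO and cell-free wells, then fitted as concentration-response curves.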
Large screens that a line does not name were inactive. Sampled rows, rich in hits. Any-hit rate of the full collection: about 19%. Unless noted, calls follow the shape of the dose curve; as a rule, active = well fitted curve in the direction sought with a large enough effect; inconclusive = small, poorly fitted or top-dose-only effect, or another doubt; inactive = no such curve, though single readings can be large; an effect the other way counts as inactive or inconclusive.

COC(=O)[C@@]12C[C@@H](CC(=O)NCc3ccc(C)o3)C(=O)N(CCc3ccc(OC)c(OC)c3)C1=CCC(C)(C)C2	DT40 TDP1 no CPT 8.2µM, IL1B secr inh inconclusive, TDP1 cell CPT 9.2µM
Cc1ccc(NC(=O)N2CC3CCCN3c3ccccc32)cc1C (stereo not given)	DT40 TDP1 no CPT 23µM, TDP1 cell CPT 18µM (no result: IL1B secr inh, HT1080NT lethal, HT1080 IDH1KD tx)
COc1cccc(CNC(=O)CSc2nnc3c(n2)[nH]c2ccc(F)cc23)c1	DT40 TDP1 no CPT inconclusive
COc1ccccc1Cc1c(-c2ccc(F)cc2)nc2ccc(Cl)cn12	DT40 TDP1 no CPT inconclusive, TDP1 cell CPT inconclusive
CC(=O)c1ccc2c(c1)Cc1cc(C(C)=O)ccc1-2	none
O=C(Cc1ccccc1)Nc1ccccc1N1CCCC1	DT40 TDP1 no CPT inconclusive, TDP1 cell CPT inconclusive
O=C(NCCc1ccccc1)C1(c2ccccc2)CCCC1	DT40 TDP1 no CPT inconclusive
[2H]C(CCOS(N)(=O)=O)c1ccc(C(C)(C)C)cc1 (stereo not given)	DT40 TDP1 no CPT 21µM, TDP1 cell CPT 21µM
O=C(Cn1cnc2cc([N+](=O)[O-])ccc2c1=O)Nc1cccc(S(=O)(=O)N2CCCCC2)c1	DT40 TDP1 no CPT inconclusive, IL1B secr inh -55, TDP1 cell CPT inconclusive, HT1080NT lethal inconclusive, HT1080 IDH1KD tx inconclusive
CC1CCN(CCCNC(=O)CCNC(=O)Cn2cnc3ccccc3c2=O)CC1	none
Cc1ccc(C(=O)Nc2cc3ccccc3oc2=O)cc1	DT40 TDP1 no CPT 3.7µM, TDP1 cell CPT 2.1µM
O=C(CC1OCC2CCCN2C1=O)Nc1ccc([N+](=O)[O-])cc1 (stereo not given)	DT40 TDP1 no CPT inconclusive, IL1B secr inh inconclusive, TDP1 cell CPT 16µM
O=C(CN1C(=O)NC2(CCCc3ccccc32)C1=O)N1CCc2ccccc2C1 (stereo not given)	DT40 TDP1 no CPT 20.6µM, TDP1 cell CPT inconclusive
Cc1ccc2[nH]c(CSc3nnc(C)s3)cc(=O)c2c1	none (no result: IL1B secr inh, HT1080NT lethal, HT1080 IDH1KD tx)
COc1cccc(-c2nc(NC(C)(C)C)c3ccccc3n2)c1O	DT40 TDP1 no CPT 20.6µM, IL1B secr inh -51.5, TDP1 cell CPT inconclusive, HT1080NT lethal inconclusive, HT1080 IDH1KD tx inconclusive
c1ccc(Cn2ncc3c(N4CCN(c5ccccc5)CC4)ncnc32)cc1	DT40 TDP1 no CPT 16.4µM, IL1B secr inh inconclusive, TDP1 cell CPT 18.4µM
COC(=O)[C@]12CCCCC=C1N(Cc1ccco1)C(=O)[C@H](CC(=O)NCCc1ccccc1OC)C2	DT40 TDP1 no CPT inconclusive, TDP1 cell CPT inconclusive
COc1ccc(-c2c(C)nn3c4c(cnc23)C(=O)CC(c2ccc(C)cc2)C4)cc1 (stereo not given)	none (no result: IL1B secr inh, HT1080NT lethal, HT1080 IDH1KD tx)
O=C(Nc1cccc(-c2cn3cccnc3n2)c1)c1cccs1	none
O=C(c1cccc(S(=O)(=O)N2CCOCC2)c1)N1CCN(c2ccccc2)CC1	none
COC(=O)c1cccc(Nc2c3c(nc4ccccc24)CCC3)c1	DT40 TDP1 no CPT 10µM, IL1B secr inh -98, TDP1 cell CPT 7.3µM, HT1080NT lethal 21µM, HT1080 IDH1KD tx 16µM
CCCC(O)(CCC)C(=O)NN(C(=O)CCl)c1ccccc1	DT40 TDP1 no CPT 10µM, IL1B secr inh inconclusive, TDP1 cell CPT 12µM, HT1080NT lethal inconclusive, HT1080 IDH1KD tx inconclusive
COC(=O)C1=C(C)NC(=S)NC1c1ccc(-c2ccccc2C(=O)OC)o1 (stereo not given)	DT40 TDP1 no CPT 18.4µM, TDP1 cell CPT inconclusive
CCOc1ccc(C(=O)N(Cc2nc(-c3cccc(C)c3)no2)C(C)C)cc1	DT40 TDP1 no CPT inconclusive, TDP1 cell CPT 21µM (no result: IL1B secr inh, HT1080NT lethal, HT1080 IDH1KD tx)
CC(=O)N1CCc2cc(S(=O)(=O)NCCN3CCC(C)CC3)ccc21	none
O=C1[C@H]2C(c3ccccc3)=NN(c3ccccc3)[C@H]2C(=O)N1c1ccccc1	none
COc1cc(N)ccc1Nc1c2ccccc2nc2ccccc12	DT40 TDP1 no CPT 1.5µM, TDP1 cell CPT 0.82µM, HT1080NT lethal inconclusive, HT1080 IDH1KD tx 23µM
COc1ccc(/C=C(\C#N)C(=O)OCC(=O)Nc2c(C)cccc2C(C)C)cc1	none
CSc1ccc(CCNC(=O)c2cc(C)nc3c2c(C)nn3-c2ccccc2)cc1	DT40 TDP1 no CPT inconclusive (no result: IL1B secr inh, HT1080NT lethal, HT1080 IDH1KD tx)
O=C(OCc1c(Cl)nc2sccn12)c1cc2c(s1)CCCC2	DT40 TDP1 no CPT inconclusive, TDP1 cell CPT 14µM
CCN(CC)CCN(Cc1cc2cc3c(cc2[nH]c1=O)OCO3)C(=S)NCC(C)C	none
Cc1cccc(C)c1-n1c(C)cc(/C=N\Nc2ccc([N+](=O)[O-])cn2)c1C	DT40 TDP1 no CPT 14.6µM, TDP1 cell CPT inconclusive
O=S(=O)(c1ccc(Cl)cc1)N1CCC2(CC1)OCCN2S(=O)(=O)c1cccs1	DT40 TDP1 no CPT 18µM, TDP1 cell CPT inconclusive
O=C(CC1C(=O)NCCN1Cc1ccccc1C(F)(F)F)NCCN1CCCCC1=O (stereo not given)	none
O=C(OCC(=O)c1ccc(Cl)cc1Cl)c1cnccn1	none
COc1ccc(C(C(=O)NC(C)(C)C)n2c(-c3ccc(-c4ccccc4)cc3)nc3ccccc32)cc1 (stereo not given)	DT40 TDP1 no CPT 13µM, TDP1 cell CPT inconclusive
CSCCC(C(=O)NC(C)(C)C)n1c(-c2ccc3c(c2)OCO3)nc2ccccc21 (stereo not given)	DT40 TDP1 no CPT 20.6µM, TDP1 cell CPT 23.1µM
Cc1[nH]nc(-c2ccc(OCc3cnn(-c4ccccc4)c3)c(C)c2O)c1Oc1ccccc1	DT40 TDP1 no CPT inconclusive, HT1080NT lethal 20.6µM, HT1080 IDH1KD tx 16.4µM
C=CCc1cccc(C2Nc3ccccc3C(=O)N2O)c1O (stereo not given)	HT1080NT lethal inconclusive
Cc1ccc(NC(=O)N2CCc3ccccc3C2)c(C)c1	none
COc1ccc(N2CCN(C(=O)c3cc4c(=O)n(Cc5cccs5)ccc4nc3C)CC2)cc1	DT40 TDP1 no CPT 25.9µM, TDP1 cell CPT inconclusive (no result: IL1B secr inh, HT1080NT lethal, HT1080 IDH1KD tx)
